Assay outcomes as filed in PubChem BioAssay.
FLuc counter = inhibits or activates purified firefly luciferase, miR-21 counter-screen | purified FLuc, Km substrates, luminescence inhibition | Potency, µM (highest dose often 57.5 µM), inactives show at the top dose activity change, negative = inhibition, most hits filed as inhibitors | 360,000 tested, 6.9% active | AID 588342;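 further: plate controls were vehicle for no effect and reference inhibitor for full effect; nearly all actives have a fitted effect of over 55% in size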
Target sequence (P08659 whole entry, looked up): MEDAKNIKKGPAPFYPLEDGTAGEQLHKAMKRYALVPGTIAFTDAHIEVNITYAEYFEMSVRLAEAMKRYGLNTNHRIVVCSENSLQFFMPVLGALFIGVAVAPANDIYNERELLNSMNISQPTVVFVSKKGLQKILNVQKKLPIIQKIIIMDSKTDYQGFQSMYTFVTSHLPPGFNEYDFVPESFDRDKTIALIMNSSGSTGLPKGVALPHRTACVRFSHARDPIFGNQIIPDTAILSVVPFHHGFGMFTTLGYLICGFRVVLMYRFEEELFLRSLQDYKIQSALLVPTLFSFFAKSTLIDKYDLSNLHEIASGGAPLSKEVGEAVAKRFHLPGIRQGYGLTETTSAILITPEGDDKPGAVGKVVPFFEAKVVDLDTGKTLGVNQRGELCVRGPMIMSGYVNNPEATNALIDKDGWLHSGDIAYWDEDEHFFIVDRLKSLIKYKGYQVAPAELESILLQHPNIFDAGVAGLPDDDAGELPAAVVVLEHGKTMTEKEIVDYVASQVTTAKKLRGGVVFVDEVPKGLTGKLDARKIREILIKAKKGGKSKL
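Purified P. pyralis luciferase, 10 nM final, with Km-level 10 uM D-luciferin and 10 uM ATP in 50 mM Tris acetate pH 7.5, 10 mM Mg acetate, 0.01% Tween-20, 0.05% BSA; 6-point qHTS titration about 60 µM downward; luminescence read.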
Rab9 promoter act = Rab9 promoter activation; Potency, µM (doses to about 9.22 µM), inactives show at the top dose activation, negative = inhibition, actives largely listed as activators; AID 485297; 320,000 tested, 2.8% active; Huh7 Rab9 promoter-luciferase reporter, luminescence, 24 h; further: % of control where 0% means no effect; nearly all actives have a fitted effect of over 60% in size
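Measured in stably transfected Huh7 cells bearing a Rab9 promoter–luciferase construct: 24 h compound treatment at 37 °C, followed by luminescence detection.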
ELG1 genotoxic = induces genotoxicity in HEK293T cells with luciferase-tagged ELG1; Potency, µM (top dose mostly 46 µM), for the others: at the highest dose activity change, positive = activation, most hits filed as activators; AID 504466; HEK293T ELG1-luciferase reporter, luminescence, 16 h; 330,000 tested, 1.3% active; further: % of control where 0% means no effect; nearly all actives have a fitted effect of over 60% in size
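Reporter readout depends on ELG1 protein level, which increases with genetic stress. After 16 hr compound exposure at 37 °C, luciferase activity was quantified using ONE-Glo.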
SMN2 splice up = enhancers of SMN2 splice variant expression; AID 1458; 210,000 tested, 2.8% active; HEK293 SMN2-luciferase splicing reporter, luminescence, 30-36 h; Potency, µM (series often up to 46.1 µM), without a hit: top-dose activity change, positive = activation, usual class: activators; further: % of control where 0% means no effect; nearly all actives have a fitted effect of over 55% in size
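HEK293 cells carry an SMN2 minigene-luciferase reporter in which exon 7 inclusion puts luciferase in frame. Cells were seeded at 2000 cells/well, attached for 10-12 hours, then exposed to compounds for 30-36 hours at 37C before ONE-Glo luminescence.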
KinaseGlo FLuc = blocks Kinase-Glo luciferase, a counter-screen artifact. Q27757. 200,000 tested, 0.28% active. Potency, µM (titrated, usually from 38.3 µM), inactives show top-dose activity change, negative = inhibition, most hits filed as inhibitors. AID 1379. Kinase-Glo luciferase, ATP luminescence, 8 min; further: on the % scale 0 is the no-effect control and ±100 the full control effect; nearly all actives have a fitted effect of over 60% in size
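Inhibition of Kinase-Glo luciferase light generation was assessed at 10 uM ATP in pH 7.2 imidazole buffer, with luminescence measured after eight minutes at ambient temperature.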
NPC1 prom act = activators of NPC1 promoter; Huh7 NPC1 promoter luciferase reporter, 24 h; Potency, µM (series often up to 9.22 µM), inactives show top-dose activation, hits mostly activators; 320,000 tested, 2.4% active; AID 485313; further: % of control where 0% means no effect; nearly all actives have a fitted effect of over 60% in size
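Cells: Huh7 expressing luciferase under the NPC1 promoter, 1500/well. Seeded 2 h, compound added, incubated 24 h at 37 °C. Luciferase reagent, 10 min ambient, then luminescence.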
* marks the source's active call; other numbers are inactive results; [ ] = dose if it differs, or a comment. This is a sample that favours compounds with a hit; in the whole collection about 7.3% have one here. The call rests on the fitted dose curve; in most records, active means well fitted curve in the direction sought with a large enough effect; inconclusive means small, poorly fitted or top-dose-only effect, or another doubt; inactive means no such curve, though single readings can be large; an effect the other way counts as inactive or inconclusive. Potency means the concentration at half of the fitted maximal effect.

Results for N/C(=N\OC(=O)c1ccc([N+](=O)[O-])cc1)c1cccnc1 ?
FLuc counter: 2.69µM*; Rab9 promoter act: -4.8%; ELG1 genotoxic: inconclusive; NPC1 prom act: -0.8%

What do the screens show for `Fc1cc(F)cc(NC(=S)NCCCN2CCOCC2)c1`?
FLuc counter: -1.3%; Rab9 promoter act: -3.0%; ELG1 genotoxic: -1.0%; KinaseGlo FLuc: 6.5%; NPC1 prom act: 1.3%

How did CCOC(=O)c1c(NC(=O)CN(CC)CC)sc2c1CCC2 do in these assays?
FLuc counter: -0.8%; Rab9 promoter act: 2.4%; ELG1 genotoxic: -2.4%; KinaseGlo FLuc: 2.0%; NPC1 prom act: 0.6%

How did CCN(CC(=O)Nc1ccccc1C(F)(F)F)C(=O)c1cc(S(=O)(=O)N2CCCCCC2)ccc1OC do in these assays?
FLuc counter: 3.8%; Rab9 promoter act: -9.9%; ELG1 genotoxic: -4.5%; NPC1 prom act: -1.3%

How did COc1ccc(NC(=O)/C(C#N)=C\c2ccc(N3CCOCC3)o2)cc1 do in these assays?
FLuc counter: 1.9µM*; Rab9 promoter act: inconclusive; ELG1 genotoxic: 9.1%; KinaseGlo FLuc: -7.8%; NPC1 prom act: inconclusive

How did CCOC(=O)CCNC(=O)Nc1ccc2nc(C)n(Cc3ccc(Cl)cc3)c(=O)c2c1 do in these assays?
FLuc counter: 0.9%; Rab9 promoter act: 4.1%; ELG1 genotoxic: 2.8%; SMN2 splice up: -13.1%; KinaseGlo FLuc: -2.3%; NPC1 prom act: -2.5%

What do the screens show for `O=C(Nc1ccc(NC(=O)C2CC2)nc1)c1cccc(F)c1`?
FLuc counter: inconclusive; Rab9 promoter act: 4.47µM*; ELG1 genotoxic: 14.0%; NPC1 prom act: inconclusive

How did C/C(=N/NC(=O)c1ccc(C)s1)c1cccc(NC(=O)COc2ccc(Cl)cc2C)c1 do in these assays?
FLuc counter: 5.36µM*; Rab9 promoter act: 3.1%; ELG1 genotoxic: 7.5%; SMN2 splice up: -7.6%; KinaseGlo FLuc: 2.3%; NPC1 prom act: 26.2%

How did CCCc1noc(-c2cccc([N+](=O)[O-])c2)n1 do in these assays?
FLuc counter: -8.3%; Rab9 promoter act: -3.9%; ELG1 genotoxic: 1.4%; SMN2 splice up: -5.0%; KinaseGlo FLuc: 0.5%; NPC1 prom act: -2.7%

Results for CCC(C)N1CCN(C(=O)c2cc(OC)cc(OC)c2)CC1 (stereo unspecified) ?
FLuc counter: -1.5%; Rab9 promoter act: -2.5%; ELG1 genotoxic: 6.3%; NPC1 prom act: 11.3%

How did O=C(Nc1ccc(N2CCOCC2)cc1)c1cc2ccccc2o1 do in these assays?
FLuc counter: 5.36µM*; Rab9 promoter act: 1.78µM*; ELG1 genotoxic: inconclusive; SMN2 splice up: 2.82µM*; KinaseGlo FLuc: -12.6%; NPC1 prom act: 3.55µM*

How did O=C(Nc1nc2ccccc2s1)c1ccc(Cl)s1 do in these assays?
FLuc counter: 1.9µM*; Rab9 promoter act: inconclusive; ELG1 genotoxic: 1.16µM*; SMN2 splice up: 6.31µM*; KinaseGlo FLuc: 0.5%; NPC1 prom act: 1µM*

How did CCc1ccc(NC(=O)Cn2c3ncccc3c(=O)n2-c2ccc(C)c(C)c2)cc1 do in these assays?
FLuc counter: 3.4%

Results for O=C(O)CCSc1nc2ccccc2s1 ?
FLuc counter: 21.3µM*; Rab9 promoter act: 0.3%; ELG1 genotoxic: -12.7%; SMN2 splice up: -32.0%; KinaseGlo FLuc: 4.0%; NPC1 prom act: -3.8%

How did COc1ccc(NS(=O)(=O)c2ccc(SC)cc2)c(OC)c1 do in these assays?
FLuc counter: 0.1%; Rab9 promoter act: -2.7%; ELG1 genotoxic: -3.6%; SMN2 splice up: -12.3%; KinaseGlo FLuc: -2.3%; NPC1 prom act: 0.0%

How did Cc1cc(C(=O)N(C)CC(=O)Nc2ccc(Cl)c(C(F)(F)F)c2)no1 do in these assays?
FLuc counter: 7.3%; Rab9 promoter act: -1.3%; ELG1 genotoxic: 2.3%; NPC1 prom act: 1.4%

How did Cc1c(C(=O)N(Cc2ccc(Cl)cc2)C2CCS(=O)(=O)C2)oc2ccccc12 (stereo unspecified) do in these assays?
FLuc counter: 1.1%; Rab9 promoter act: -1.6%; ELG1 genotoxic: 0.3%; NPC1 prom act: 1.1%

How did CCC(C)NC(=O)c1cccc(NC(=O)c2nsc3ccccc23)c1 (stereo unspecified) do in these assays?
FLuc counter: 6.01µM*

How did CCOc1c(Nc2ccc(C(C)C)cc2)c(=O)c1=O do in these assays?
FLuc counter: 13.5µM*; Rab9 promoter act: 0.7%; ELG1 genotoxic: 1.3%; NPC1 prom act: -2.3%

Results for O=c1oc(Nc2cccc(F)c2)nc2ccccc12 ?
FLuc counter: inconclusive; Rab9 promoter act: 2.24µM*; ELG1 genotoxic: 18.4µM*; SMN2 splice up: inconclusive; KinaseGlo FLuc: 0.2%; NPC1 prom act: 2.24µM*

Results for COc1ccc(NC(=S)N(CCCN2CCCCC2)Cc2cccs2)cc1 ?
FLuc counter: 2.3%; Rab9 promoter act: -5.5%; ELG1 genotoxic: 2.0%; SMN2 splice up: 17.4%[1.84 µM]; KinaseGlo FLuc: 0.0%; NPC1 prom act: -2.3%

Results for CCOC(=O)C(=O)Nc1ccccc1C#N ?
FLuc counter: 1.3%; Rab9 promoter act: 2.3%; ELG1 genotoxic: -1.6%; SMN2 splice up: 33.1%; KinaseGlo FLuc: 3.7%; NPC1 prom act: -1.1%

How did COC(=O)c1sccc1S(=O)(=O)Nc1ccc(C)cc1 do in these assays?
FLuc counter: -1.3%; Rab9 promoter act: -16.5%; ELG1 genotoxic: 0.0%; NPC1 prom act: -0.5%

How did O=C(CN1C(=O)c2ccccc2S1(=O)=O)c1cccc(Br)c1 do in these assays?
FLuc counter: 7.57µM*; Rab9 promoter act: inconclusive; ELG1 genotoxic: -6.3%; NPC1 prom act: inconclusive

What do the screens show for `O=c1c2c3c(sc2nc2n1CCCCC2)CCCCC3`?
FLuc counter: 13.5µM*; Rab9 promoter act: 3.55µM*; ELG1 genotoxic: inconclusive; SMN2 splice up: 11.2µM*; KinaseGlo FLuc: -2.5%; NPC1 prom act: 3.55µM*

How did Cc1cc(C)c2nc(N3CCC(C(=O)NCc4ccccn4)CC3)sc2c1 do in these assays?
FLuc counter: 16.9µM*; Rab9 promoter act: 20.6%; ELG1 genotoxic: 1.1%; SMN2 splice up: -31.8%; KinaseGlo FLuc: -1.9%; NPC1 prom act: 11.5%

What do the screens show for `COc1ccccc1-c1ccc(SCC(=O)NC2CCCC2)nn1`?
FLuc counter: 0.4%; Rab9 promoter act: 1.4%; ELG1 genotoxic: 16.4%; NPC1 prom act: -1.7%

What do the screens show for `N#CCCn1cc(/C=N/NC(=O)c2ccncc2)c(-c2ccccc2)n1`?
FLuc counter: 10.3%; Rab9 promoter act: -0.5%; ELG1 genotoxic: -1.5%; SMN2 splice up: 10.2%; KinaseGlo FLuc: 7.0%; NPC1 prom act: -3.1%

What do the screens show for `CC(C)(C)OC(=O)N1CCC(C(=O)N[C@@H](Cc2c[nH]c3ccccc23)C(=O)O)CC1`?
FLuc counter: -18.3%; Rab9 promoter act: -6.0%; ELG1 genotoxic: -0.6%; NPC1 prom act: -5.2%

Results for O=c1oc(-c2cccc([N+](=O)[O-])c2)nc2ccccc12 ?
FLuc counter: inconclusive; Rab9 promoter act: 17.5%; ELG1 genotoxic: 5.4%; NPC1 prom act: 14.5%
